The results in this text go back to PubChem BioAssay (NCI).

This is part of a sample that, as a whole, favours compounds with a hit. Of some 83,000 tested, about 20% had one in any assay.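 Each cell line was grown in a 96-well plate and treated with one concentration of compound for 48 hours. Values below 10 were considered active.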 Unmarked numbers belong to inactive results. Active and inactive are the calls of the source.

Some test systems named below: NCI-H23 lung; NCI-H226 lung; NCI-H322M lung; HOP-62 NSCLC; NCI-H460 lung; HOP-92 NSCLC; NCI-H522 lung; A549/ATCC NSCLC; 786-0 renal; COLO 205 colon; DU-145 prostate; K-562 leukemia; MALME-3M melanoma; MDA-MB-231 breast; RXF 393 renal; SF-268 CNS; SF-295 CNS; SF-539 CNS; UACC-257 melanoma; M14 melanoma.
What all share (test): NCI-60 one-dose screen, 48 h (100 = growth as untreated, 0 = no growth, -100 = all killed)
Conditions in all cases: 10 µM unless noted

As to `OCCOCC(F)(F)F`, the growth is 104% in the assay with NCI-H23 lung; 105% in the assay with NCI-H226 lung; 97.8% in the assay with NCI-H322M lung; 111% with HOP-62 NSCLC; 108% with NCI-H460 lung; 94.9% with HOP-92 NSCLC. Further, the growth was 110% with NCI-H522 lung; 113% in the assay on A549/ATCC NSCLC; 113% in the assay on 786-0 renal; 112% in the assay on COLO 205 colon; 109% in the assay on DU-145 prostate; 97.2% in the assay with K-562 leukemia. The growth is 99.6% in the assay on MALME-3M melanoma; 124% with MDA-MB-231 breast; 113% in the assay on RXF 393 renal; 102% with SF-268 CNS; 103% with SF-295 CNS; 96.7% with SF-539 CNS. In addition, the growth is 118% in the assay with UACC-257 melanoma and 112% in the assay on M14 melanoma.

For `COc1ccc2c(c1)C(=O)/C(=C/c1cccc(OCC(=O)c3ccccc3)c1)O2`, the growth with NCI-H23 lung was 41.4%; with NCI-H226 lung, 80.9%; in the assay on NCI-H322M lung it was 108%; in the assay on HOP-62 NSCLC, 103%; with NCI-H460 lung, 93.1%; with HOP-92 NSCLC it was -58.8% (active). The growth is -67.7% (active) in the assay with NCI-H522 lung; 105% with A549/ATCC NSCLC; 104% in the assay on 786-0 renal; -12.5% (active) in the assay on COLO 205 colon; 13.5% in the assay with DU-145 prostate; -98.3% (active) with K-562 leukemia. The growth is 45.1% in the assay with MALME-3M melanoma; 67.3% in the assay on MDA-MB-231 breast; -56.8% (active) in the assay on RXF 393 renal; 36.2% in the assay on SF-268 CNS; 91.3% with SF-295 CNS; -14.7% (active) with SF-539 CNS. For the same compound, the growth in the assay on UACC-257 melanoma is 42.9%; in the assay on M14 melanoma, 49.8%.

Take `CCN(CC)C(=O)C1CCN(C(=O)c2ccccc2)CC1`: the growth in the assay on NCI-H23 lung was 95.1%; with NCI-H226 lung it was 94.1%; in the assay with NCI-H322M lung, 99.4%; with HOP-62 NSCLC, 93.3%; in the assay on NCI-H460 lung, 104%; in the assay on HOP-92 NSCLC, 98.8%. In addition, the growth is 90.8% in the assay on NCI-H522 lung; 104% in the assay on A549/ATCC NSCLC; 97.3% with 786-0 renal; 106% in the assay with COLO 205 colon; 109% in the assay with DU-145 prostate; 99.1% in the assay on K-562 leukemia. Moreover, the growth in the assay with MALME-3M melanoma is 102%; in the assay on MDA-MB-231 breast it was 105%; in the assay on RXF 393 renal it was 105%; in the assay with SF-268 CNS, 92.7%; in the assay on SF-295 CNS it was 96.7%; in the assay on SF-539 CNS, 101%. The figures for the growth in the assay with UACC-257 melanoma and with M14 melanoma were 103% and 102%, respectively.

Take `C=C1c2c(Cl)ccc(O)c2C(O)=C2C(=O)[C@]3(O)C(O)=C(C(N)=O)C(=O)[C@@H](N(C)C)[C@@H]3[C@@H](O)[C@H]12`: the growth was 8.01% (active) in the assay with NCI-H23 lung; 42.7% in the assay with NCI-H226 lung; -2.1% (active) with NCI-H322M lung; 9.39% (active) in the assay on HOP-62 NSCLC; 4.63% (active) in the assay on NCI-H460 lung; -37.3% (active) in the assay on HOP-92 NSCLC. In addition, the growth with NCI-H522 lung was 11.6%; in the assay with A549/ATCC NSCLC, 9.74% (active); in the assay with 786-0 renal it was 8.22% (active); in the assay on COLO 205 colon, 22.5%; in the assay with DU-145 prostate it was 21.9%; in the assay with K-562 leukemia it was 3.66% (active). The growth was -15% (active) in the assay on MALME-3M melanoma; 11% with MDA-MB-231 breast; 12.4% with RXF 393 renal; 11.8% with SF-268 CNS; -4.14% (active) in the assay on SF-295 CNS; 5.14% (active) in the assay with SF-539 CNS. Further, the growth in the assay with UACC-257 melanoma is -4.26% (active); with M14 melanoma it was 9.22% (active).

For the compound `OC[C@@H](O)C(O[C@@H]1O[C@H](CO)[C@H](O)[C@H](O)[C@H]1O)[C@H](O)[C@@H](O)CO` (stereo not given in full), the growth with NCI-H23 lung is 98.3%; with NCI-H226 lung, 103%; in the assay with NCI-H322M lung, 96%; with HOP-62 NSCLC, 96.7%; in the assay on NCI-H460 lung, 108%; in the assay on HOP-92 NSCLC it was 82.1%. Also, the growth in the assay on NCI-H522 lung is 95.7%; in the assay on A549/ATCC NSCLC, 110%; in the assay on 786-0 renal, 106%; with COLO 205 colon it was 110%; in the assay with DU-145 prostate, 111%; in the assay on K-562 leukemia, 104%. Moreover, the growth is 97.6% with MALME-3M melanoma; 97.3% in the assay with MDA-MB-231 breast; 108% in the assay with RXF 393 renal; 109% with SF-268 CNS; 96.1% in the assay on SF-295 CNS; 101% in the assay on SF-539 CNS. Moreover, the growth was 106% in the assay on UACC-257 melanoma and 99.9% with M14 melanoma.

As to `CC1(C)Cc2c(Br)c(Br)c(Br)c(OCC(O)CN3CCN(c4ccccn4)CC3)c2O1` (stereo not given), the growth in the assay on NCI-H23 lung was 80.9%; with NCI-H226 lung it was 91.7%; with NCI-H322M lung, 57.6%; in the assay on HOP-62 NSCLC, 102%; in the assay with NCI-H460 lung, 88%; in the assay with HOP-92 NSCLC it was -5.32% (active). The growth in the assay with NCI-H522 lung is 60.9%; in the assay with A549/ATCC NSCLC, 80.4%; in the assay with 786-0 renal, 31.3%; in the assay on COLO 205 colon, 114%; with DU-145 prostate it was 106%; in the assay on K-562 leukemia, 36.4%. Moreover, the growth with MALME-3M melanoma is 88.2%; in the assay with MDA-MB-231 breast, 57.4%; in the assay on RXF 393 renal, 99.7%; with SF-268 CNS it was 79.1%; in the assay on SF-295 CNS it was 81.5%; with SF-539 CNS, 95.1%. Besides, the results for the growth in the assay with UACC-257 melanoma and with M14 melanoma were 105% and 99.2%, respectively.

In the case of `COc1ccc(/C=C2/C(=O)Nc3cc(Cl)c(-c4csc(N)n4)cc32)cc1`, the growth in the assay on NCI-H23 lung is 58%; in the assay with NCI-H226 lung, 69.2%; with NCI-H322M lung it was 68.3%; with HOP-62 NSCLC, 50.1%; in the assay with NCI-H460 lung, 42.7%; in the assay with HOP-92 NSCLC, 43.1%. Moreover, the growth with NCI-H522 lung is 21.6%; with A549/ATCC NSCLC, 48.5%; in the assay with 786-0 renal it was 62.3%; in the assay on COLO 205 colon, 33.7%; in the assay on DU-145 prostate, 67.5%; in the assay on K-562 leukemia, 13.6%. In addition, the growth in the assay on MALME-3M melanoma was 75.1%; with MDA-MB-231 breast, 27.3%; in the assay on RXF 393 renal it was 59.7%; with SF-268 CNS, 58.7%; in the assay on SF-295 CNS it was 52.4%; with SF-539 CNS, 37.8%. For the same compound, the growth was 82.7% in the assay with UACC-257 melanoma and 29.9% in the assay with M14 melanoma.
